From PubChem BioAssay
Activity calls are given as the source filed them.

What was measured:
[1] = binders of probe aFSTL3 on microarray, primary screen, stem cell growth factor project, biochemical, small-molecule microarray, fluorescence 635/667 (AID 1064); settings: higher = more signal;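 also: measures binding of the biotinylated anti-FSTL3 antibody to printed compounds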
[2] = binders from COS7 lysate, DM2A8 probe, primary screen, torsin A project, cell lysate, small-molecule microarray, fluorescence 635/667 (AID 1065); settings: higher = more signal, COS7 lysate expressing mutant human TOR1A
[3] = binders of probe aFGF2 on microarray, primary screen, stem cell growth factor project, biochemical, small-molecule microarray, fluorescence 635/667 (AID 1067); settings: higher = more signal;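 also: measures binding of biotinylated aFGF2 protein to printed compounds on slides; z-score merges feature fluorescence and signal-to-noise across triplicate slides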
[4] = binders of probe aFGF10 on microarray, primary screen, stem cell growth factor project, biochemical, small-molecule microarray, fluorescence 635/667 (AID 1071); settings: higher = more signal;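 also: score merges 667 nm spot intensity and signal to noise from triplicate slides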
[5] = target: Neurogenic locus notch homolog protein 2 (Homo sapiens) (UniProt Q04721); assay: Notch2 binders on small-molecule microarrays, primary screen, biochemical, small-molecule microarray, 635 nm fluorescence, stem cell growth factors (AID 1073); settings: Notch2 binding, higher = more signal
[6] = target: Pro-neuregulin-1, membrane-bound isoform (Homo sapiens) (UniProt Q02297); assay: NRG1 binders on small-molecule microarrays, primary screen, psychiatric disease protein project, biochemical, small-molecule microarray, fluorescence 635/667 (AID 1075); settings: NRG1 binding, 635 nm fluorescence, higher = more signal;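 also: score combines 667 nm spot fluorescence with signal to noise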
[7] = tested on: Neuregulin-1 EGF-like domain; assay: binders of neuregulin-1 EGF-like domain, primary screen, biochemical, small-molecule microarray, 635 nm fluorescence (AID 1081); settings: small-molecule microarray binding, higher = more signal;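 also: binding of the protein to compounds printed on small-molecule microarray slides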
[8] = FRG1 promoter luciferase signal modulators, primary screen, FRG1 inhibition for FSHD, cell-based, C2C12 myotubes, firefly/Renilla luciferase, luminescence (AID 1084); settings: higher = more signal, called active from +8 up or from −8 down
[9] = binders of probe aFST on microarray, primary screen, stem cell growth factor project, biochemical, small-molecule microarray, fluorescence 635/667 (AID 1086); settings: higher = more signal;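 also: score merges 667 nm fluorescence with signal-to-noise of each printed compound spot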
[10] = binders of probe aHhip on microarray, primary screen, stem cell growth factor project, biochemical, small-molecule microarray, fluorescence 635/667 (AID 1087); settings: higher = more signal;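 also: score merges spot fluorescence at 667nm with spot signal to noise ratio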
[11] = tested on: PRMT1 (protein arginine N-methyltransferase 1); assay: PRMT1 binders on small-molecule microarrays, primary screen, biochemical, small-molecule microarray, 635 nm fluorescence (AID 1088); settings: small-molecule microarray binding, higher = more signal;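 also: binding of Prmt1 protein to compounds spotted on small-molecule microarray slides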
[12] = yeast growth modulation, basal conditions, primary screen, YJM789 clinical isolate, OD600, 24 h (AID 1089);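 also: growth of clinical yeast isolate S. cerevisiae YJM 789 seeded 1000 cells per well; test concentration not given here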; settings: S. cerevisiae YJM789 growth, higher = more signal, called active from +8 up or from −8 down
[13] = fission yeast growth modulation, primary screen, strain 972, OD600, 24 h, no modulator (AID 1090);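 also: basal condition with compound alone and no growth modifier present; test concentration not given here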; settings: S. pombe 972 growth, higher = more signal, called active from +8 up or from −8 down
[14] = S. cerevisiae growth modulation with rapamycin, primary screen, strain BY4716, OD600, 96 h (AID 1091); settings: higher = more signal, called active from +8 up or from −8 down; also: test concentration not given here
[15] = target: Torsin-1A-interacting protein 2 (Homo sapiens) (UniProt Q8NFQ8); assay: LULL1 binders on small-molecule microarray, primary screen, cell lysate, human LULL1 lysate, 635/667 nm fluorescence (AID 1092); settings: hLULL1 lysate binding, 635 nm fluorescence, higher = more signal;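 also: probe is lysate of COS7 cells overexpressing human LULL1; score merges per-feature 667 nm fluorescence with signal-to-noise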
[16] = E. coli growth modulation, two-sided OD650, primary screen, E. coli filamentation project, strain DRC41, 24 h (AID 1093); settings: OD650, 24 h, higher = more signal, called active from +8 up or from −8 down;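 also: MC1000 strain lacking acrAB efflux and sulA so SOS filamentation is blocked; test concentration not given here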
[17] = small-molecule microarray binders of probe aLefty2, primary screen, biochemical, biotinylated probe, 635/667 nm fluorescence (AID 1094); settings: higher = more signal;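 also: score merges spot fluorescence near 667 nm with spot signal-to-noise ratio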
[18] = tested on: Noggin (protein binding on small-molecule microarray); assay: Noggin binders on small-molecule microarray, primary screen, biochemical, 635/667 nm fluorescence (AID 1095); settings: 635 nm fluorescence, higher = more signal;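 also: score merges 667 nm feature fluorescence with signal to noise over triplicate slides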
[19] = target: Neurogenic locus notch homolog protein 3 (Homo sapiens) (UniProt Q9UM47); assay: NOTCH3 binders on small-molecule microarray, primary screen, biochemical, 635/667 nm fluorescence (AID 1096); settings: NOTCH3 binding, 635 nm fluorescence, higher = more signal
[20] = small-molecule microarray binders of probe aEGFR, primary screen, biochemical, biotinylated probe, 635/667 nm fluorescence (AID 1097); settings: higher = more signal;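 also: probe is a biotinylated anti-EGFR antibody binding compounds printed on slides; score combines fluorescence near 667 nm and signal to noise of each spot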

Neurogenic locus notch homolog protein 3 (Homo sapiens), sequence (Q9UM47 whole entry, looked up): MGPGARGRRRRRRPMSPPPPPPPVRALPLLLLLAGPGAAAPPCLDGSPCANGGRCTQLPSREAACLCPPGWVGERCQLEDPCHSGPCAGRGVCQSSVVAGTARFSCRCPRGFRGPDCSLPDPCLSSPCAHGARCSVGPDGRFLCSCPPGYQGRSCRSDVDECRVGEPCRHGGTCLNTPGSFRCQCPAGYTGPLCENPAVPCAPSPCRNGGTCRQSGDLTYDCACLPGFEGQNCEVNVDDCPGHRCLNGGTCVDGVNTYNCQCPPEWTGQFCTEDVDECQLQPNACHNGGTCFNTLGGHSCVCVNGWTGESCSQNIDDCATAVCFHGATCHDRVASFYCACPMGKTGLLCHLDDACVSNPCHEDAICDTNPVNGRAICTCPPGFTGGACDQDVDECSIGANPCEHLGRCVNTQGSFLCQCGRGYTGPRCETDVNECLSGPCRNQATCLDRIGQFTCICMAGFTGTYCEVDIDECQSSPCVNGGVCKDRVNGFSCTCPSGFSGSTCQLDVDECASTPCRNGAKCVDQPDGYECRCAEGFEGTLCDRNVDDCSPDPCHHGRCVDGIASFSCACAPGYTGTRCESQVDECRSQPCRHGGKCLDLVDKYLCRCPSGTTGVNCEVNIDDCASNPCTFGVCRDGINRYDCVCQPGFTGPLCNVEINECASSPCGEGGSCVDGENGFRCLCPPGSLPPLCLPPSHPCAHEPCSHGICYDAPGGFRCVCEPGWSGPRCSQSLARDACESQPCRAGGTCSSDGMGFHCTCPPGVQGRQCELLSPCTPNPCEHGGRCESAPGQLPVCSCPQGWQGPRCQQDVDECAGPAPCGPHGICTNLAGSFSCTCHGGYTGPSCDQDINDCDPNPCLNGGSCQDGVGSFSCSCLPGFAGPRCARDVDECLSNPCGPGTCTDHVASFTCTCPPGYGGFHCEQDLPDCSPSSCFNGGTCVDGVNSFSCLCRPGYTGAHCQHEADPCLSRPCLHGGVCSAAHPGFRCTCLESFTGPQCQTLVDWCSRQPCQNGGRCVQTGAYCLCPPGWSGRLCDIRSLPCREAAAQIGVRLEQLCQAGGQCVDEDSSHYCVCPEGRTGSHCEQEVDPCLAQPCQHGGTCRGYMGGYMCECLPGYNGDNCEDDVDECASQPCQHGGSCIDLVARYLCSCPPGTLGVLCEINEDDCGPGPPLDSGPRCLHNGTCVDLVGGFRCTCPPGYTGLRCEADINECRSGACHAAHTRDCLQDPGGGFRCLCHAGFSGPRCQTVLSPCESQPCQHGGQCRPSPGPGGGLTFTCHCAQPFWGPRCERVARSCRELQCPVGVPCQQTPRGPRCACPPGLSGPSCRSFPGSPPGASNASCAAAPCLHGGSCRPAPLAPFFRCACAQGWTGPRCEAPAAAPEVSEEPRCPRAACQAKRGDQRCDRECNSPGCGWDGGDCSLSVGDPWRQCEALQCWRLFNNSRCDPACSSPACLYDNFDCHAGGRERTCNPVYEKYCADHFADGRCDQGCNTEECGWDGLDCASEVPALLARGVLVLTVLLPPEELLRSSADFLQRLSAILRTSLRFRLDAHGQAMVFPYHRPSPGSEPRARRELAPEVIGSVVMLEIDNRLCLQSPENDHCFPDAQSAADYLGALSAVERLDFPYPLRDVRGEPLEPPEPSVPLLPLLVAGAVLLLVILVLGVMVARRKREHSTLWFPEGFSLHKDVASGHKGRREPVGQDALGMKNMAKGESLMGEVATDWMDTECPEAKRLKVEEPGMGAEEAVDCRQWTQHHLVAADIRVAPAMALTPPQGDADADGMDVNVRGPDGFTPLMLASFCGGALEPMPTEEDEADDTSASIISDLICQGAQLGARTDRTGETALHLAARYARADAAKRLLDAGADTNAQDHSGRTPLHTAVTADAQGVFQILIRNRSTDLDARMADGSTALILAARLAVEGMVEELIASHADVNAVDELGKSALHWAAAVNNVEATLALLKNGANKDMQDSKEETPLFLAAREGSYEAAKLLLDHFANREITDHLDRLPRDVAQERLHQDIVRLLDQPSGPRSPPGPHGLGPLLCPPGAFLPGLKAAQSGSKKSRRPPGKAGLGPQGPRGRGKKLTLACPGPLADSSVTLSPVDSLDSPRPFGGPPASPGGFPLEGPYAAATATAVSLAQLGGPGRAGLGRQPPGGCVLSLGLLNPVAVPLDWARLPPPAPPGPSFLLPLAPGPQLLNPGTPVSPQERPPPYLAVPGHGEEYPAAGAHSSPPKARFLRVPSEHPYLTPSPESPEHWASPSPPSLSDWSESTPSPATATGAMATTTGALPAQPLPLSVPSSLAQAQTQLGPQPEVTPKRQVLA
Pro-neuregulin-1, membrane-bound isoform (Homo sapiens), sequence (Q02297 whole entry, looked up, the tested form may be a part, canonical isoform): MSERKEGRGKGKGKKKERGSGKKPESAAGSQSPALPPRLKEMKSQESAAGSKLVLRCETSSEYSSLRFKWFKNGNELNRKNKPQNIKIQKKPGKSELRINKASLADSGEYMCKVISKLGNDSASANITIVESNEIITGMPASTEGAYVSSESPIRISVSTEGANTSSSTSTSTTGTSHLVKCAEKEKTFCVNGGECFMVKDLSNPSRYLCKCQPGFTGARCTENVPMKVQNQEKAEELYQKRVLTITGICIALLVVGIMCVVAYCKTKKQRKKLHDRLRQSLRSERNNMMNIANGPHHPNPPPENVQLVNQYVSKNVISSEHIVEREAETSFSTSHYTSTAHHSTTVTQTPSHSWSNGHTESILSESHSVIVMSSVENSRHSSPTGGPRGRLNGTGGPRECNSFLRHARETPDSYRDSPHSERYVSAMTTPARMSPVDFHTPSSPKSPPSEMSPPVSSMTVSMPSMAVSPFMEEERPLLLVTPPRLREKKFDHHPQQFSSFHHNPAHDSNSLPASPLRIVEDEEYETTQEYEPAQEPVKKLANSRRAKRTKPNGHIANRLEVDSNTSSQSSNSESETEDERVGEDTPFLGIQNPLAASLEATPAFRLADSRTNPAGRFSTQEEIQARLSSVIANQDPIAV
Torsin-1A-interacting protein 2 (Homo sapiens), sequence (Q8NFQ8 whole entry, looked up): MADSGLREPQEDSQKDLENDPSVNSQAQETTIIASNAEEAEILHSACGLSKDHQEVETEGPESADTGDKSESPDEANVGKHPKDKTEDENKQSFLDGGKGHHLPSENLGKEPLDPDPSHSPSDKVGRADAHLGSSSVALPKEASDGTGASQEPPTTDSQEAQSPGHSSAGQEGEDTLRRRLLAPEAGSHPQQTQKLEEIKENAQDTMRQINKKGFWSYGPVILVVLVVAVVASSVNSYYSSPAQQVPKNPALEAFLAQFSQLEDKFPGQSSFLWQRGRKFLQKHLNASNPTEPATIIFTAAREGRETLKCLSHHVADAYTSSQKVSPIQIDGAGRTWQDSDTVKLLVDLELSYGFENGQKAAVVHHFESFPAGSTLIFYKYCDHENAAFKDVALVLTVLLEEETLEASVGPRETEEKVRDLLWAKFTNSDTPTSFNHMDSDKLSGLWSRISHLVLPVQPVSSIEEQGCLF

Compound	composite z-score [1]	composite z-score [2]	composite z-score [3]	composite z-score [4]	composite z-score [5]	composite z-score [6]	composite z-score [7]	z-score [8]	composite z-score [9]	composite z-score [10]	composite z-score [11]	z-score [12]	z-score [13]	z-score [14]	composite z-score [15]	z-score [16]	composite z-score [17]	composite z-score [18]	composite z-score [19]	composite z-score [20]
[N-]=[N+]=Nc1ccccc1C[C@@]1(C(=O)NCCN2CCOCC2)N=C(c2ccc(OCCCO)cc2)O[C@@H]1c1ccccc1N=[N+]=[N-]	0.59	0.639	-0.167	1.28	1.04	1.69	1.29	-2.04 (inactive)	0.98	0.122	1.55	-2.36 (inactive)	-14.1 (active)	-0.321 (inactive)	3.19	-0.485 (inactive)	0.0672	0.325	0.811	0.0045
Oc1ccc2cc[n+](Cc3cc4c(cc3Br)OCO4)cc2c1	0.254	0.0899	-0.0148	-0.903	-1.69	-0.614	0.565	0.985 (inactive)	-0.164	-0.236	0.621	1.07 (inactive)	-1.41 (inactive)	0.645 (inactive)	-0.252	-0.603 (inactive)	0.0894	-0.883	-1.11	-0.211
[N-]=[N+]=Nc1ccccc1C[C@@]1(C(=O)N2CCOCC2)N=C(c2ccc(OCCCO)cc2)O[C@@H]1c1ccccc1	-0.4	-0.121	0.0324	1.11	1.3	1.06	1.18	-3.93 (inactive)	1.71	-0.112	1.54	-1.41 (inactive)	-2.77 (inactive)	0.0666 (inactive)	3.38	0.568 (inactive)	0.0946	0.955	1.11	0.778
CC1CC/C=C\[C@H]2OC34C=CCN(Cc5ccccc5)C(=O)[C@H]3N(C(CO)C(C)C)C(=O)[C@@H]4C2C(=O)O1 (stereo not given in full)	0.342	-0.153	-0.049	-0.0095	-0.68	0.491	1.39	1.32 (inactive)	-0.368	-0.0169	-0.856	0.0869 (inactive)	-0.978 (inactive)	0.101 (inactive)	0.251	0.154 (inactive)	-0.0042	-0.964	-1.1	0.244
COCCCNC(=O)[C@@]1(Sc2ccc(C)cc2)CC(=O)N(C2Cc3ccccc3C2)[C@@H]1c1ccc(CO)cc1	0.667	-1.94	-0.16	-0.459	-1.12	1.47	1.32	-1.11 (inactive)	-0.213	-0.164	0.585	0.0853 (inactive)	-1 (inactive)	-0.798 (inactive)	3.11	-1.27 (inactive)	-0.236	-1.72	-0.314	-0.254
O=c1cccc(-c2ccc([N+](=O)[O-])cc2)o1	-0.164	-0.0642	0.0008	0.287	0.698	-0.283	0.348	-0.0029 (inactive)	-0.192	-0.0263	1.03	-0.778 (inactive)	1.25 (inactive)	-0.495 (inactive)	0.706	0.188 (inactive)	-0.139	1.17	0.375	-0.0644
COC(=O)[C@@]1(Cc2ccc(OC)cc2)[C@H]2c3cc(C(=O)N4CCCC4)n(CCc4c[nH]c5ccc(OC)cc45)c3C[C@H]2CN1C(=O)c1ccccc1	1.49	1.14	0.204	0.686	1.74	0.898	1.16	0.49 (inactive)	1.55	-0.161	0.0079	0.425 (inactive)	1.84 (inactive)	4.15 (inactive)	3.03	-0.669 (inactive)	0.722	-0.0307	1.02	0.318
CC[C@@H]1C=C(C(=O)O)[C@H](c2ccc(C#N)cc2)N1S(=O)(=O)c1ccc(C)cc1	0.6	2.35	0.0865	1.09	0.905	1.25	1.3	0.281 (inactive)	0.145	-0.134	0.799	-0.407 (inactive)	-0.185 (inactive)	-0.104 (inactive)	3.47	0.405 (inactive)	0.283	-0.911	0.314	0.122
CCOC(=O)C[C@H]1[C@H](OC(=O)Cc2ccc3c(c2)OCO3)[C@@H](NC(=O)C2CCCCC2)c2cc(OCCCO)ccc2N1C(=O)c1ccccc1	0.0113	-0.155	-0.112	0.117	0.0925	-0.127	0.65	-1.14 (inactive)	-0.0611	-0.0994	1.05	0.193 (inactive)	-0.432 (inactive)	0.36 (inactive)	0.618	2.58 (inactive)	-0.248	0.0367	0.255	-0.0452
CCCC[C@@H](O)C1=C(COC)C[C@H]2C(=O)N(C)C(=O)[C@H]2[C@H]1CO	-0.439	0.131	-0.176	0.466	-0.02	-0.321	-0.282	-1.21 (inactive)	0.0794	-0.16	0.0449	-2.33 (inactive)	-1.77 (inactive)	-1.21 (inactive)	-0.419	1.1 (inactive)	-0.353	0.578	-0.277	-0.156
COC(=O)[C@@H]1N=C(c2ccc(OCCCO)cc2)O[C@@H]1C	0.0684	0.331	-0.0627	0.509	0.108	-0.519	0.155	5.05 (inactive)	0.195	0.0139	1.28	0.464 (inactive)	-0.0679 (inactive)	-0.184 (inactive)	-0.0276	0.98 (inactive)	0.0539	0.0641	0.0599	-0.0465
